Experimental findings from PubChem BioAssay are described below.

Assay [1] can be described thus: polyglutamine-triggered caspase-3 activation inhibitors, cell-based (AID 1583). The following applies: polyglutamine-induced caspase-3 activation, cell assay; stronger effect = higher value;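 tested at 10 µM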.
Assay [2] in a line: suppressors of polyQ aggregation in yeast, 75Q-TubU reporter (AID 1593). The following applies: Yeast 75Q polyglutamine aggregation reporter.
Assay [3] can be described thus: rescue of polyQ-huntingtin neuronal dysfunction in worms, whole organism, C. elegans mechanosensory neurons, N-terminal huntingtin (AID 1599). The following applies: touch response, stronger effect = higher value.
Assay [4] can be described thus: inhibitors of mitochondrial cytochrome c release, biochemical, purified mitochondria (AID 1603).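 Note: mouse liver mitochondria challenged with calcium chloride; signal normalized to the plate average as 100%.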 Conditions: stronger effect = lower value.
Assay [5] can be described thus: inhibitors of polyQ protein aggregation (AID 1604). The following applies: polyglutamine-induced protein aggregation inhibition assay; stronger effect = higher value; tested at 2.5 µM.
Assay [6] in a line: enhancers of glutamate uptake in motor neurons, MN-1 cell line (AID 1612).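 Note: tested at 1 µM final; 0% = mean of DMSO vehicle wells on each plate; positive means more glutamate uptake than control and negative means less.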 Conditions: MN-1 motor neuron cells, stronger effect = higher value.
Assay [7] is described as follows: reducers of polyQ inclusions in PC12 cells, cell-based, NGF-treated PC12, GFPQ80 (AID 1614).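 Note: lower means fewer inclusions and 0 means no inclusions at all.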 Conditions: PC12 NGF-treated GFP-polyQ80 inclusion reduction.
The nature of assay [8]: suppressors of polyglutamine aggregation in yeast, 75Q-TubH (AID 1616). Conditions: S. cerevisiae 75Q-TubH polyglutamine aggregation suppression; stronger effect = higher value.
The nature of assay [9]: protection against mutant huntingtin cytotoxicity, PC12 cells, LDH release (AID 1610). Conditions: PC12 mutant huntingtin toxicity, final LDH at 4 uM, stronger effect = lower value. (LDH leaks from cells whose membrane has failed.)
Assay [10] can be described thus: hESC survival regulators, cell-based (AID 493140).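 Note: cells exposed to compounds for four days before counting.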 The following applies: human embryonic stem cell survival screen; stronger effect = higher value.
Assay [11] concerns the target ATP-dependent translocase ABCB1 (Homo sapiens) (UniProt P08183). The assay is described as follows: MDR1 (ABCB1) efflux transporter inhibition, cell-based (AID 377; in the data active = fluorescence slope change above about 50%). Conditions: MDR1-expressing cells, fluorescent substrate accumulation slope; stronger effect = higher value; concentration not given here.
The nature of assay [12]: circadian clock period modulators, cell-based, LOPAC library, luminescence reporter (AID 2774).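 Note: values are relative to mean of DMSO wells on each plate.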 The following applies: circadian reporter cells, at 7 µM, actives lie on both sides.
Assay [13] is described as follows: protection of motor neurons from glutamate death, cell-based, TUNEL DNA degradation staining, MNGlu (AID 1594). Conditions: glutamate-induced death, at 1 µM, stronger effect = higher value.
In assay [14] the target is Huntingtin (Homo sapiens) (UniProt P42858). In words: inhibitors of mutant Htt aggregation in vitro, dose response, QA1 (AID 1584). Conditions: in vitro mutant huntingtin aggregation assay; confirmation test; at 10 µM; stronger effect = lower value.
Chain of Huntingtin (Homo sapiens) (P42858 whole entry, looked up): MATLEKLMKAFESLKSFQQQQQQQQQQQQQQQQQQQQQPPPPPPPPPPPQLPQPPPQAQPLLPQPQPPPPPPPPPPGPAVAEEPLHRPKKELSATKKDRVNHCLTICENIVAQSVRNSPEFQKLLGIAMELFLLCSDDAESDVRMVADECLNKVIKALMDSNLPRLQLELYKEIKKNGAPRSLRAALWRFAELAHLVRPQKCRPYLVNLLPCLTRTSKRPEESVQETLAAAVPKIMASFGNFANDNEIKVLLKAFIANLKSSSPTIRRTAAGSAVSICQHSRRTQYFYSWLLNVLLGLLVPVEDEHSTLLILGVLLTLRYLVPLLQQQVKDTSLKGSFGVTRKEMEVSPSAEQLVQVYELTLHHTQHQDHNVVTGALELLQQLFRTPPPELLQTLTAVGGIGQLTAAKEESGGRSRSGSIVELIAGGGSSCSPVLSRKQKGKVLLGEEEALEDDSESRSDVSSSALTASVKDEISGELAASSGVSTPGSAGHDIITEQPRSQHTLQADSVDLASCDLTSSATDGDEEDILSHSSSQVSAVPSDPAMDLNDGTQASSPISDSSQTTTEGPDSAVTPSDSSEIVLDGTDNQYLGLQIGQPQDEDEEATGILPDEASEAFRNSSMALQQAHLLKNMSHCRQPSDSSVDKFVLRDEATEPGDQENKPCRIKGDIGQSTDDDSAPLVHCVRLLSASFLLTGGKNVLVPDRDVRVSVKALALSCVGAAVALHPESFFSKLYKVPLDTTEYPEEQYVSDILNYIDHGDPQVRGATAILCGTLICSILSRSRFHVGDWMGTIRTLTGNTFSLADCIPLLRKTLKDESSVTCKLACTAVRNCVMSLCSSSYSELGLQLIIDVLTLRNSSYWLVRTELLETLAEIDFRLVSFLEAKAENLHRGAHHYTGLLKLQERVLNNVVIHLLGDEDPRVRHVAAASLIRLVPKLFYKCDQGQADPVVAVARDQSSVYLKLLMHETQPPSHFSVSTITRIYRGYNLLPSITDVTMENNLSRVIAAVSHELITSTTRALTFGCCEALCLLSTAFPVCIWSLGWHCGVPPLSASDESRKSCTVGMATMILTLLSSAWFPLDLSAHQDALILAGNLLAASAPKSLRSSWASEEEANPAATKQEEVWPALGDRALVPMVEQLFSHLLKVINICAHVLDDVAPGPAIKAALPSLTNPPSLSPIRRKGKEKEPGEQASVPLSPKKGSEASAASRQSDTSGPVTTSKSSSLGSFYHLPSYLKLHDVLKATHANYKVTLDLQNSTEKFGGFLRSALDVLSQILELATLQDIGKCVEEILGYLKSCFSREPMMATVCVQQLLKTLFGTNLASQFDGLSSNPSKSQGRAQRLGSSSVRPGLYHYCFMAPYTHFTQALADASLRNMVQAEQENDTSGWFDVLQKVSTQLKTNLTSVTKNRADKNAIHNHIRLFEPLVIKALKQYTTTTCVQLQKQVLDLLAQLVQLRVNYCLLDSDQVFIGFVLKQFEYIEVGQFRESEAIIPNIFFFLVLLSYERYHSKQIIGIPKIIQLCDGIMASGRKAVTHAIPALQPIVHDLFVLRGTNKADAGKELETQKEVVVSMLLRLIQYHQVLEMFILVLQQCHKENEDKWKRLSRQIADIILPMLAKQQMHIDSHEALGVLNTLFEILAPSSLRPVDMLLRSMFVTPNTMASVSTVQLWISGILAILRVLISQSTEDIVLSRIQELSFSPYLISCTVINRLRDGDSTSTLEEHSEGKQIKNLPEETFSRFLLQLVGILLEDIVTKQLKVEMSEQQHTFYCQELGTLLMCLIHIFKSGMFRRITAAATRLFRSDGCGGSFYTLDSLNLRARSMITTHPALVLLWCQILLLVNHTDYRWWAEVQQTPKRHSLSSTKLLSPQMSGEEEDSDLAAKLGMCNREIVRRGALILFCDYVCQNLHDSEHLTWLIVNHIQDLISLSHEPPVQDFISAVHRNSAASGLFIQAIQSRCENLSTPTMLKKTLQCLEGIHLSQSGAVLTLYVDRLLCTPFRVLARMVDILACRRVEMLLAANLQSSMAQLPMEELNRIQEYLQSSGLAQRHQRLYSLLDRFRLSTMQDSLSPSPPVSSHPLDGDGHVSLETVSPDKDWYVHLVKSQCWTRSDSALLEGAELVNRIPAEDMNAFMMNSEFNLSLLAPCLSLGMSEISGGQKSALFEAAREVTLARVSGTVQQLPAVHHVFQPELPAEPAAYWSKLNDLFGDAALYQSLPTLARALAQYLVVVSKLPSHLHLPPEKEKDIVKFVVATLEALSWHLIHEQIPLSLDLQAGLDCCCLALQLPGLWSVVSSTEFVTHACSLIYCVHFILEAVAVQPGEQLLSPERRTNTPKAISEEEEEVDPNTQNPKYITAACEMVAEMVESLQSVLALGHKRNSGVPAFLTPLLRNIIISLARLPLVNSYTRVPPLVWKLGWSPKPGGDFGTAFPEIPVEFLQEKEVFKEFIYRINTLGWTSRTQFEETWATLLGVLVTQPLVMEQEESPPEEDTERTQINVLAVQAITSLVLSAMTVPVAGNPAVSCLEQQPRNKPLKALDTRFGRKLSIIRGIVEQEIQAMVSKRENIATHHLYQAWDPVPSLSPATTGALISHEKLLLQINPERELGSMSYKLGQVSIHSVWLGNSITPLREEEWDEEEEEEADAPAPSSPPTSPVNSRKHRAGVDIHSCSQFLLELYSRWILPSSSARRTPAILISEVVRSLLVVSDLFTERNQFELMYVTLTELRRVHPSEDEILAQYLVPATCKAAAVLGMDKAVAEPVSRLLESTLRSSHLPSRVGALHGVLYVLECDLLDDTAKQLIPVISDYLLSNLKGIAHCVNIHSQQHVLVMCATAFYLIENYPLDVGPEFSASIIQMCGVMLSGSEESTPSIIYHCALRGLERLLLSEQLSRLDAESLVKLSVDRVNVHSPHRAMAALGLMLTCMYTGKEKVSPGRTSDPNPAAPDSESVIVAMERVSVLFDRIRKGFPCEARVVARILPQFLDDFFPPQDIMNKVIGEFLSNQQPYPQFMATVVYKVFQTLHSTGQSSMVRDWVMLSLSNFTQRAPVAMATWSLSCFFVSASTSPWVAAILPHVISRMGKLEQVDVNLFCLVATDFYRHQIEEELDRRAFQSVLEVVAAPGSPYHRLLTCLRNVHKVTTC
Assay [15] can be described thus: inhibitors of polyQ aggregate elongation, biochemical, solid-phase synthetic aggregates, QA3 (AID 1585). Conditions: biotin-polyQ incorporation; EC50: measured here: elongation inhibition potency; inhibition: at 100 µM, stronger effect = higher value.
Assay [16] in a line: mitochondrial permeability transition inhibitors (AID 1580). The following applies: isolated mitochondria, permeability transition inhibition.

Structures are written as SMILES. Records with an inconclusive call do not appear. For part of these data: Results with a measured potency or affinity are listed apart. Activity calls are given as the source filed them. Unless noted, the rule behind the calls is not given here.

Chain of ATP-dependent translocase ABCB1 (Homo sapiens) (P08183 whole entry, looked up): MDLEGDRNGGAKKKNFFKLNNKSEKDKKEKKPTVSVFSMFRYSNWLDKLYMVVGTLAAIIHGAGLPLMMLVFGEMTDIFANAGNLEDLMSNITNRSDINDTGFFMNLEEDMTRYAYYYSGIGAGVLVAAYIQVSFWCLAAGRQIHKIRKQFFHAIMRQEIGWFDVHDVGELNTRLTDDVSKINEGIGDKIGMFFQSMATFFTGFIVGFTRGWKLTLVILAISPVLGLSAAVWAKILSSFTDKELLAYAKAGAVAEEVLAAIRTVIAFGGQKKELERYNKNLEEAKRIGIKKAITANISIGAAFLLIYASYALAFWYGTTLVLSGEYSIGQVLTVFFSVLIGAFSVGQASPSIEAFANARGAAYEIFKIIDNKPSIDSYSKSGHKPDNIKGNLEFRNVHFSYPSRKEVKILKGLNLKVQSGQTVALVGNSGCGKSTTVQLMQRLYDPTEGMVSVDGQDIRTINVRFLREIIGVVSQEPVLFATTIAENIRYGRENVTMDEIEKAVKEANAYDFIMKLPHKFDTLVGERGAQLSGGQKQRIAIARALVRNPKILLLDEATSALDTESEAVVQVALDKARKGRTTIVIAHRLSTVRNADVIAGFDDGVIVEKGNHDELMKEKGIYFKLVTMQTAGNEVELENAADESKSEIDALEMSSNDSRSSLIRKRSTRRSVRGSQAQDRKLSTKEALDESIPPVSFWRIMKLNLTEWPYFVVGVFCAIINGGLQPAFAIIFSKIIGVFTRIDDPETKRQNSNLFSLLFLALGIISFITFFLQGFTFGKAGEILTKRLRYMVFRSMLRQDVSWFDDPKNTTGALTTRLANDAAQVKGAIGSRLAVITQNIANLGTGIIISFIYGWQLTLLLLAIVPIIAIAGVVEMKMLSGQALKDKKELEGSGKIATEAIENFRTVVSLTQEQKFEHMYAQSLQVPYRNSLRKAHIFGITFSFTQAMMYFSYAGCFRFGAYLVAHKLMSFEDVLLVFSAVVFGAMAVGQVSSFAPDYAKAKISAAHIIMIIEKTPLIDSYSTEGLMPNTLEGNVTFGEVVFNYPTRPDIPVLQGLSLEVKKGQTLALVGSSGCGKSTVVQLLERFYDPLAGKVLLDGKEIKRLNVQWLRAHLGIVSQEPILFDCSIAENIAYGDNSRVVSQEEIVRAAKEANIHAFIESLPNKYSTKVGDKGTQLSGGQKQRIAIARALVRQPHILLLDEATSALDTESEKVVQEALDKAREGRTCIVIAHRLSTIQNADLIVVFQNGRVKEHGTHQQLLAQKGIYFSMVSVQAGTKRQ

By inhibition is commonly meant the drop in the measured response relative to a control, in per cent. In the case of `Nc1ccc(C(=O)O)cc1`, the inhibition in assay [1] was found to be 2.66%. In [2], the score is 1.16. For the same molecule, the rescue above control in assay [3] was -2.5. Further, the cytochrome c release ratio in assay [4] came to 0.9. In [5], this molecule displayed an inhibition of aggregation of 72.2%. For the same molecule, the glutamate uptake change in [6] stood at 15.6%. Further, the inclusion score in [7] worked out at 2. The molecule also yielded an aggregation suppression score in assay [8] of 1.25.

Take `NC(=O)N/N=C/c1ccc([N+](=O)[O-])o1`: in [1], the inhibition is 21.9%. Further, the score in assay [2] came out at 1.11. This molecule also had a rescue above control in assay [3] of 14.1. For the same molecule, in assay [4], the cytochrome c release ratio is 1.45. In addition, in [5], the inhibition of aggregation was found to be 74.9%. For the same molecule, the normalised LDH release in assay [9] was found to be 0.973. For the same molecule, in assay [6], the glutamate uptake change worked out at 16.7%. For the same molecule, the inclusion score in [7] came out at 2. This molecule also returned an aggregation suppression score in [8] of 0.831. Also, in [10], the survival is 16.2 (inactive).

For `NC(=O)c1ccccc1O`, in assay [1], the inhibition is -13.1%. In assay [2], this molecule registered a score of 1.55. Further, the rescue above control in [3] is 9.08. Further, the cytochrome c release ratio in assay [4] was determined as 0.7. In [5], this molecule returned an inhibition of aggregation of 78.1%. For the same molecule, the glutamate uptake change in assay [6] is 8.07%. In [7], this molecule came in with an inclusion score of 2. This molecule displayed an aggregation suppression score in assay [8] of 1.02.

As for `O=C(O)c1cc(=O)c2ccccc2o1`, the inhibition in assay [1] was found to be 6.16%. The molecule also gave a score in assay [2] of 1.58. Further, the rescue above control in assay [3] is -0.59. Also, the cytochrome c release ratio in [4] was determined as 0.94. Also, the inhibition of aggregation in [5] was found to be 87.2%. Further, in assay [6], the glutamate uptake change was found to be 2.44%. In assay [7], this molecule displayed an inclusion score of 2. The molecule also registered an aggregation suppression score in assay [8] of 1.45.

Regarding `O=NN(CCCl)C(=O)NCCCl`, in assay [11], the fluorescence slope change is 11.5% (inactive). Besides, the inhibition in assay [1] is -31.5%. The score in assay [2] was determined as 0.3. In assay [3], this molecule registered a rescue above control of 5.39. Further, in [4], the cytochrome c release ratio stood at 0.91. Moreover, the inhibition of aggregation in assay [5] came to 72.2%. In addition, the normalised LDH release in assay [9] was determined as 0.621. For the same molecule, in assay [6], the glutamate uptake change stood at 5.94%. The molecule further yielded an aggregation suppression score in assay [8] of 0.185. The period change in assay [12] was 0.115 h (inactive).

As to `Cc1nnc(NS(=O)(=O)c2ccc(N)cc2)s1`, in [11], the fluorescence slope change was 9.7% (inactive). The inhibition in assay [1] came to 18.6%. Further, in [2], the score is 1.23. In [13], the protection was 35% (active). Further, in assay [3], the rescue above control is -5.75. Also, the cytochrome c release ratio in assay [4] was found to be 1.01. Further, the inhibition of aggregation in assay [5] was 68.2%. Further, the glutamate uptake change in [6] stood at 17.5%. In assay [7], the inclusion score worked out at 2. For the same molecule, the aggregation suppression score in [8] was 1.24. The survival in assay [10] was 5.75 (inactive).

By EC50 is commonly meant the concentration needed to bring the measured effect to its halfway point. Regarding `C=Cc1c(C)c2cc3[nH]c(cc4nc(cc5nc(cc1[nH]2)C(C)=C5CCC(=O)O)C(CCC(=O)O)=C4C)c(C)c3C=C`, the inhibition in assay [1] is 39.5%. Moreover, the aggregation ratio in [14] was 0.595. Also, in [15], the EC50 came to 106 µM and the inhibition is 59% (active). This molecule also showed a score in [2] of 0.75. Moreover, the cytochrome c release ratio in [4] came out at 1.37. In addition, the inhibition of aggregation in assay [5] stood at 77.5%. Besides, the glutamate uptake change in assay [6] was determined as 5.14%. Moreover, the aggregation suppression score in assay [8] worked out at 0.995. Moreover, the period change in assay [12] was -0.02 h (inactive).

`Oc1c(Cl)cc(Cl)c(Cl)c1Cc1c(O)c(Cl)cc(Cl)c1Cl`: the EC50 in assay [16] was 0.3 µM (active). For the same molecule, the inhibition in assay [1] was found to be 5.38%. In addition, the score in [2] is -1.67. Also, the rescue above control in [3] is -6.64. For the same molecule, the cytochrome c release ratio in assay [4] is 0.45. The inhibition of aggregation in assay [5] was determined as 91.6%. The same molecule yielded a normalised LDH release in assay [9] of 0.936. Moreover, the glutamate uptake change in assay [6] is -31.4%. Moreover, the aggregation suppression score in [8] is -0.244.

As to `Cc1ccc(C(C)C)cc2c(C)ccc1-2`, the inhibition in assay [1] worked out at 0.23%. In assay [15], the EC50 came to 57 µM and the inhibition was 73.4% (active). Further, in assay [2], the score was -2.73. In addition, in [3], the rescue above control was 1.94. In assay [4], the cytochrome c release ratio came out at 3.4. Further, in assay [5], the inhibition of aggregation came out at 30.6%. Further, the glutamate uptake change in [6] amounted to 4.08%. In addition, the aggregation suppression score in assay [8] was -1.39.

Take `OCc1ccccc1O`: the inhibition in assay [1] is -8.47%. In [2], the score came to 1.17. The molecule further showed a rescue above control in assay [3] of 12.8. Besides, the cytochrome c release ratio in assay [4] came to 0.81. The same molecule displayed an inhibition of aggregation in assay [5] of 67.8%. In addition, the glutamate uptake change in [6] is 16.3%. In assay [7], the inclusion score amounted to 2. In addition, the aggregation suppression score in [8] came out at 1.11.

On to `O=C(O)CCCCC1CCSS1` (centres undefined), for which the inhibition in [1] is -33.9%. In [2], this molecule yielded a score of 0.61. Also, the rescue above control in assay [3] came to 2.24. In addition, the cytochrome c release ratio in [4] was determined as 0.89. This molecule also yielded an inhibition of aggregation in assay [5] of 39.2%. In addition, the glutamate uptake change in assay [6] is -7.39%. Besides, the inclusion score in assay [7] came out at 2. For the same molecule, the aggregation suppression score in assay [8] was 0.186.
